PI5P4Ka inh – PI5P4K alpha (human) kinase inhibition; max response, %; actives 1.2% (n = 330,000); P48426; PI5P4Kalpha enzyme, ADP-Glo luminescence, 60 min; active compounds read low; active means max response of -50% or lower; inconclusive means between -30% and -50%; inactive means -30% or higher; further: value at the top dose of about 77 µM; on the % scale 0 is the no-effect control and ±100 the full control effect
Target sequence (P48426 whole entry, looked up): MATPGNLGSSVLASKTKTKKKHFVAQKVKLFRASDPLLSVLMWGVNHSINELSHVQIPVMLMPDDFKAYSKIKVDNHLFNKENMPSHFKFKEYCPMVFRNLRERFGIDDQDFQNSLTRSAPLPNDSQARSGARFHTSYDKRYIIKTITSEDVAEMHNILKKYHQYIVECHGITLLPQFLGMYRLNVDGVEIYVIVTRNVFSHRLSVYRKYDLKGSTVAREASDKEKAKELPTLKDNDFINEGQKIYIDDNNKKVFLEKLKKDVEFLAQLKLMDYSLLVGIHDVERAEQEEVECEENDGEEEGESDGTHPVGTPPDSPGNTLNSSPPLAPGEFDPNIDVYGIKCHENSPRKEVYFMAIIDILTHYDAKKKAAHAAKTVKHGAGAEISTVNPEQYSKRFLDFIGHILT
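Reactions run in 0.038 M HEPES pH 7.4, 0.28 mM EGTA, 0.1% CHAPS and 5% DMSO, with PI5P4Kalpha, substrate, compound and 5 microM ATP final, one hour at room temperature. Readout is ADP-Glo luminescence.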
POLH inh – blocks human DNA polymerase eta activity | Q9Y253 | recombinant Pol eta, fluorescent DNA replication assay | Potency, µM (series often up to 114 µM), for inactives: at the highest dose activity change, negative = inhibition, hits mostly inhibitors | actives 1.2% (n = 390,000) | AID 588591; further: potency means the concentration at half of the fitted maximal effect; on the % scale 0 is the no-effect control and ±100 the full control effect
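Fluorescent replication assay: 50 nM final substrate added after a 15 min room-temperature compound preincubation with 10 nM enzyme. Signal taken at 0 min and again at 10 min.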
POLK inh – inhibitors of human DNA polymerase kappa; purified Pol kappa, fluorescent DNA synthesis assay, 10 min; Potency, µM (top dose mostly 107 µM), for the others: at the top dose activity, negative = inhibition, actives largely listed as inhibitors; Q9UBT6; actives 0.53% (n = 400,000); AID 588579; further: potency means the concentration at half of the fitted maximal effect; on the % scale 0 is the no-effect control and ±100 the full control effect
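Fluorescent qHTS in 1536-well format: enzyme (10 nM) and compound sat 15 min at room temperature before 50 nM substrate (final) was added. Signal taken at 0 and 10 min; no-enzyme buffer wells were negative controls.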
POLB inh – blocks human DNA polymerase beta activity | P06746 | Pol beta primer extension/strand displacement, fluorescence kinetic | AID 485314 | actives 1.3% (n = 340,000) | Potency, µM (highest dose often 114 µM), inactives show at the top dose activity change, negative = inhibition, most hits filed as inhibitors; further: potency means the concentration at half of the fitted maximal effect; on the % scale 0 is the no-effect control and ±100 the full control effect
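Pol beta (10 nM) was preincubated with compound for 15 min at room temperature. The reaction was then started with 50 nM substrate and read immediately and after a further 10 min at room temperature.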
Pol iota inh – inhibitors of human DNA polymerase iota; Q9UNA4; Pol iota fluorescent replication assay, 10 min; Potency, µM (top dose mostly 115 µM), for inactives: at the top dose activity, negative = inhibition, actives largely listed as inhibitors; actives 1% (n = 390,000); further: potency means the concentration at half of the fitted maximal effect
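Pol iota at 10 nM preincubated 15 min with compounds at room temperature; reaction started with fluorescent substrate, 50 nM final. Fluorescence read kinetically at 0 and 10 min; buffer-only wells as negative control.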
WRN helicase inh – WRN helicase (human) inhibition | Potency, µM (series often up to 114 µM), for the others: top-dose activity change, negative = inhibition, hits mostly inhibitors | WRN helicase unwinding, fluorescent forked duplex, kinetic | Q14191 | actives 0.46% (n = 360,000); further: potency means the concentration at half of the fitted maximal effect; on the % scale 0 is the no-effect control and ±100 the full control effect; nearly all actives have a fitted effect of over 55% in size
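Kinetic red-fluorescence monitoring (525/598 nm) tracks WRN helicase activity after 100 nM fluorophore-quencher forked duplex and 2 mM ATP are added to 20 nM enzyme pretreated 15 min at room temperature with compound.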
Numbers without * were called inactive; [ ] = another dose, or the depositor's remark. Rows were chosen to be rich in hits. Some 2.8% of all compounds tested hit in one or more screens of this group. Unless noted, the call rests on the fitted dose curve; in most records, active means well fitted curve in the direction sought with a large enough effect; inconclusive means small, poorly fitted or top-dose-only effect, or another doubt; inactive means no such curve, though single readings can be large; an effect the other way counts as inactive or inconclusive.

How did O=C1S/C(=C\C=C\c2ccco2)C(=O)N1c1ccc(O)cc1 do in these assays?
PI5P4Ka inh: -87*; POLH inh: inconclusive; POLK inh: inconclusive; POLB inh: 7.9µM*; Pol iota inh: 32µM*; WRN helicase inh: inconclusive

Results for CCOC(=O)C(=O)Nc1nnc(CCc2ccccc2)s1 ?
PI5P4Ka inh: -66*; POLH inh: 5%; POLK inh: 5%; POLB inh: 17%; Pol iota inh: -5%; WRN helicase inh: 2%

Results for Cc1ccc(OCCC(=O)OCC(=O)Nc2ccc(Cl)cn2)cc1 ?
PI5P4Ka inh: -15; POLH inh: 16µM*; POLK inh: -38%; POLB inh: -21%; Pol iota inh: inconclusive; WRN helicase inh: -13%[57.1 µM]

How did Cc1ccc(Cn2c(SCC(=O)C(C)(C)C)nc3ccsc3c2=O)cc1 do in these assays?
POLH inh: 11%; POLK inh: -14%[60.1 µM]; POLB inh: 4%; Pol iota inh: -16%

How did CCOC(=O)c1c2c3c(cccc3[nH]c1=O)C(=O)c1ccccc1-2 do in these assays?
PI5P4Ka inh: 0; POLH inh: inconclusive; POLK inh: 0%; POLB inh: 0%; Pol iota inh: 41%; WRN helicase inh: -14%

How did C/C=C(/C)C(=O)Nc1cccc(C2=NOC3(C2)C[C@H](C(N)=O)N(C(=O)c2ccc(Cl)cc2)C3)c1 (some centres undefined) do in these assays?
PI5P4Ka inh: -1; POLH inh: -13%; POLK inh: 5%; POLB inh: -4%; Pol iota inh: 41%; WRN helicase inh: -6%

Results for Cc1ccccc1NC(=O)COc1ccccc1C(=O)Nc1ccccc1 ?
POLK inh: -7%; Pol iota inh: -25%

How did O=C(O)/C(=C\c1ccc(Br)cc1)c1ccc(S(=O)(=O)N2CCCCC2)s1 do in these assays?
PI5P4Ka inh: -2; POLH inh: inconclusive; POLK inh: -10%; POLB inh: 28µM*; Pol iota inh: inconclusive; WRN helicase inh: -32%

How did C[C@]12CC[C@@H]3c4ccc(O)cc4CC[C@H]3[C@@H]1CCC2OC(=O)CCC1CCCC1 (some centres undefined) do in these assays?
POLK inh: -30%[60.1 µM]

What do the screens show for `CCOc1c(O)ccc(/C=C2\SC(=S)NC2=O)c1[N+](=O)[O-]`?
PI5P4Ka inh: -101*; POLH inh: 25µM*; POLK inh: inconclusive; POLB inh: 20µM*; Pol iota inh: 13µM*; WRN helicase inh: -9%[11.6 µM]

How did COc1ccc(CCNC(=O)C(=O)NCC(c2cccs2)S(=O)(=O)c2ccc(C)cc2)cc1 (centres undefined) do in these assays?
POLH inh: -9%; POLK inh: 0%[60.1 µM]; POLB inh: 0%; Pol iota inh: -4%

How did CCc1ccccc1NC(=O)CCn1cccn1 do in these assays?
POLH inh: -9%; POLK inh: 2%; POLB inh: 13%; Pol iota inh: -24%

What do the screens show for `CCN(CC)S(=O)(=O)c1ccc2c(c1)N(CC(=O)NCCCN1CCN(c3cc(C)ccc3C)CC1)C(=O)CO2`?
POLH inh: -25%; POLK inh: -13%[60.1 µM]; POLB inh: 0%; Pol iota inh: 4%

How did CCOc1ccccc1CNS(=O)(=O)c1cc2c(cc1C)NC(=O)CO2 do in these assays?
POLH inh: -15%; POLK inh: -2%[60.1 µM]; POLB inh: 4%; Pol iota inh: -1%

How did O=C(CSc1ccc(-c2ccco2)nn1)c1cccc([N+](=O)[O-])c1 do in these assays?
PI5P4Ka inh: -64*; POLH inh: inconclusive; POLK inh: inconclusive; POLB inh: 28µM*; Pol iota inh: 13µM*; WRN helicase inh: -32%[57.1 µM]

How did O=C(CSc1ncccc1-c1nc2ccccc2[nH]1)NCc1ccco1 do in these assays?
POLH inh: 25µM*; POLK inh: 50µM*; POLB inh: 32µM*; Pol iota inh: inconclusive; WRN helicase inh: inconclusive

How did O=C1c2cc(Br)ccc2N(Cc2ccc(Br)cc2)S(=O)(=O)C1c1cc(Cl)c(Cl)cc1[N+](=O)[O-] (centres undefined) do in these assays?
PI5P4Ka inh: -61*; POLH inh: 22µM*; POLK inh: inconclusive; Pol iota inh: inconclusive; WRN helicase inh: inconclusive

How did Cc1ccc2[nH]c(O)c(N=NC(=O)c3ccc(NS(=O)(=O)c4cccs4)cc3)c2c1 do in these assays?
PI5P4Ka inh: -56*; POLH inh: 22µM*; POLK inh: -11%; POLB inh: 3%; Pol iota inh: inconclusive; WRN helicase inh: -31%[57.1 µM]

Results for O=C(Cc1ccccc1)N/N=C/c1ccc(OCC(=O)Nc2ccccc2)cc1 ?
PI5P4Ka inh: -7; POLH inh: inconclusive; POLK inh: -9%; POLB inh: 28µM*; Pol iota inh: -11%; WRN helicase inh: -22%

How did Cc1ccc(CN(C(=O)COc2ccc(Cl)c(C)c2)c2ccccn2)o1 do in these assays?
POLH inh: -19%; POLK inh: -16%; POLB inh: 15%; Pol iota inh: 5%

Results for COc1cccc(/C=C/c2nccc3ccccc23)c1OC ?
POLK inh: 3%; Pol iota inh: 39%

Results for COCCn1c(NC(=S)NC(=O)C23CC4CC(CC(C4)C2)C3)cc(=O)[nH]c1=O ?
PI5P4Ka inh: inconclusive; POLH inh: -28%; POLK inh: 2%; POLB inh: 17%; Pol iota inh: 29%; WRN helicase inh: 4%

How did CC(C)(C)c1ccc(O)c(N=Cc2cccc([N+](=O)[O-])c2)c1 do in these assays?
POLK inh: 16%; Pol iota inh: 10%

How did O=c1cc(-c2cc3ccccc3o2)c2cc(O)ccc2o1 do in these assays?
PI5P4Ka inh: -5; POLH inh: -7%; POLK inh: -10%; POLB inh: -11%; Pol iota inh: -17%; WRN helicase inh: 0%

Results for Cc1cc(C)c2c(=O)cc(C(=O)NCc3ccc(S(N)(=O)=O)cc3)oc2c1 ?
POLH inh: -3%; POLK inh: 13%; POLB inh: 3%; Pol iota inh: 2%

Results for O=C(N/N=C1/CC2CCC1C2)c1cc2ccccc2cc1O (centres undefined) ?
PI5P4Ka inh: -56*; POLH inh: -4%; POLK inh: -9%; POLB inh: -24%; Pol iota inh: 6%; WRN helicase inh: -9%

What do the screens show for `CN(C)S(=O)(=O)c1cccc(NC(=O)C2Cc3ccccc3CN2C(=O)c2ccco2)c1` (centres undefined)?
PI5P4Ka inh: inconclusive; POLH inh: inconclusive; POLK inh: -32%; POLB inh: inconclusive; Pol iota inh: 35µM*; WRN helicase inh: -30%

How did Cc1ccccc1OCC(=O)OCC(=O)Nc1ccc2c(c1)OCCO2 do in these assays?
PI5P4Ka inh: 0; POLH inh: -3%; POLK inh: -4%; Pol iota inh: 13µM*; WRN helicase inh: -3%

Source: PubChem
